Columns and labels:
[1] = biological target: T1, Aspartate--tRNA(Asp/Asn) ligase (Mycobacterium tuberculosis (strain ATCC 25618 / H37Rv)) (UniProt P9WFW3); assay: Assay for Asp RNA synthetase-1 from Mycobacterium tuberculosis; type: functional; parameters: scale not given: direction of the effect not stated beside the values; settings: 30 µM; also: in the data most compounds retested in dose-response had high values
T1 sequence (whole entry): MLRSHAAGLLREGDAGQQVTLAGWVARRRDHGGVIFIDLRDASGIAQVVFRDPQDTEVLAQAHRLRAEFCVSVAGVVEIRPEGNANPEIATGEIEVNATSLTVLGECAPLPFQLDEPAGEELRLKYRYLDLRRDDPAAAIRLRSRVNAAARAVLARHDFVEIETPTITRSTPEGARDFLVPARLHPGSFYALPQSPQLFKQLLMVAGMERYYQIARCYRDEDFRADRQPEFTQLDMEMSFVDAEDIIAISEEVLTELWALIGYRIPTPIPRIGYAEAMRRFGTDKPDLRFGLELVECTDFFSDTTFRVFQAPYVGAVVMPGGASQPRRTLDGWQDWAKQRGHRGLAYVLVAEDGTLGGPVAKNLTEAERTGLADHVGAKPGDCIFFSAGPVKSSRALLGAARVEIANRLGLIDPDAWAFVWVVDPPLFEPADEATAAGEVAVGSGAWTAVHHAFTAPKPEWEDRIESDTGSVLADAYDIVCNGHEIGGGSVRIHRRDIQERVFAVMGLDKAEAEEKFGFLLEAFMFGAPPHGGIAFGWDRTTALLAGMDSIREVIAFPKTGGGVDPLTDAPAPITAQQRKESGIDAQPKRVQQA

[2] = biological target: Shiga toxin 2 (Escherichia coli O157:H7) (UniProt P09385+P09386); assay: E. coli 0.157:H7 Shiga Toxin SOP - stx2 screening assay; type: functional; parameters: scale not given: direction of the effect not stated beside the values; settings: 30 µM

SMILES	Percent Effect [1] [%]	Percent Effect [2] [%]
COc1cc(CNCCc2nc(C)cs2)cc2c1OCCO2	-4.99	14.4
Cc1cccc(CN2CCc3c(nc(N4CCC(C)CC4)[nH]c3=O)C2)n1	-2.78	10.7
CN(C)C(=O)COCc1cncc2c1CCN(Cc1cnn(C)c1)C2	6.12	-43
Cc1nc(CN2CCCC(N(C)Cc3nnsc3Cl)C2)no1 (centres undefined)	-2.25	18.2
Nc1cc(N2CCCC2c2cnccn2)ncn1 (centres undefined)	6.36	0.702
CNC(=O)c1cnc(/C=C/c2cc(OC)c(OC)c(OC)c2)s1	-0.971	-44.8
O=C(CCc1nccs1)N1CCN(c2ncccn2)CC1	-0.577	11.5
Cc1occc1C(=O)N1CCC2(CC1)NC(=O)CC2c1cnn(C)c1 (centres undefined)	-0.199	-2.15
CN(Cc1ccsc1)C(=O)c1cccc(S(=O)(=O)NC(C)(C)C)c1	-1.73	-33.3
CN1CCCC(Cc2ccnc3ccncc23)CC1 (centres undefined)	-3.5	-21.3
O=C(c1ccc(OCC2CC2)nc1)N1CCCC(n2cncn2)C1 (centres undefined)	1.48	-39.7
CCc1nnsc1C(=O)NC1CCN(c2ccccn2)CC1	-5.57	-24.7
Cc1nnc(NC(=O)CN(C)CC2CCCN2c2cccnn2)s1 (centres undefined)	0.577	-34.1
COCCCNC(=O)CN1CCCC1c1c(C)nn(C)c1Cl (centres undefined)	-4.32	-37
CCc1ccccc1C(=O)N1CCN(S(C)(=O)=O)[C@@H](C)C1	0.259	-3
Cc1cccc(OCCC(=O)N2CCN(S(=O)(=O)N(C)C)CC2)c1C	-1.74	-7.47
Cc1noc(C(C)N2CCN(CC(=O)N3CCOCC3)CC2)n1 (centres undefined)	-8.27	-0.00886
COc1ccc(CN2CCCC3(CCN(c4ccsc4)C3=O)C2)cc1 (centres undefined)	1.46	-4.23
COc1ccc(C(=O)N2CCCC(CNS(C)(=O)=O)C2)cc1F (centres undefined)	1.03	22.9
CN(C)c1cncc(C2CCN(CCO)CC2)n1	-2.69	-4.99
CCC1=N[C@@]2(CC[C@@H]3CN(C(=O)NC(C)C)C[C@@H]32)C(=O)N1C	-7.39	3.05
Cc1cnn(CCNCC(O)COc2ccc(Cl)cc2)c1 (centres undefined)	-2.57	-37.4
Cc1nc(C2CCCN2CC(=O)NCCOc2ccccc2)no1 (centres undefined)	1.81	-11.3
Cc1ccc(C(=O)NCCCN2CCOCC2)c(Cl)c1	0.357	-18.1

SMILES	Percent Effect [1] [%]	Percent Effect [2] [%]
CC(C)(C)c1nc(CN2CCCC2CCc2ccccc2)no1 (centres undefined)	2.52	14.9
O=C(CCNC(=O)c1ccoc1)Nc1c(F)cccc1F	4.76	-4.74
O=C(NCCN1CCCCCC1=O)c1ccn(-c2ccc(F)cc2)n1	3.8	14.8
Cc1cnn(CC2CN(Cc3nccn3C)CCO2)c1 (centres undefined)	-3.32	17.1
CCC(NC(=O)C1CCN(S(C)(=O)=O)CC1)c1ccc(OC)c(OC)c1 (centres undefined)	0	-10.4
Cc1cnn(CC2CCCCN2CCCS(N)(=O)=O)c1 (centres undefined)	-8.36	-56.9
Cc1ccccc1OCCC(=O)OC(C)C(=O)Nc1sccc1C(N)=O (centres undefined)	-2.83	-38.1
Nc1nccc(N2CCC(Cc3ccccc3Cl)(C(=O)O)CC2)n1	-0.368	-4.46
CN(C)C(=O)CCC(=O)NCc1cccnc1-n1cnc2ccccc21	-3.48	-4.51
N#Cc1ccc(C(=O)N2CCn3c(Cn4cccn4)cnc3C2)cc1	1.54	0.128
CCN(Cc1ccco1)C(=O)c1cc(OC)c2c(c1)OCCO2	3.71	-2.41
Cc1ccc(NC(=O)c2cc(S(=O)(=O)N3CCCCC3)c[nH]2)cc1F	1.97	17.8
CCS(=O)(=O)N1CCc2ccc(NC(=O)Nc3ccc(F)cc3F)cc21	1.65	-10.5
CC(=O)Nc1ncc(S(=O)(=O)Nc2ccc(F)cc2)s1	2	-10.2
CC(=O)N1CCC2(CC1)CC(Oc1ccccc1)CO2 (centres undefined)	-1.48	-19.5
Cn1cnnc1C1CCCN(C(=O)Cc2ccc3c(c2)OCCO3)C1 (centres undefined)	-2.39	11.9
Cc1cccc(NS(=O)(=O)c2cc(C(=O)O)oc2C)c1Cl	-1.97	8.36
Cc1c(C(=O)NCC(C)C)nnn1-c1cccc2c1CCN(C)C2	0.928	-7.34
Cc1ccc(C(=O)N2C[C@@H](OCC3CCOCC3)[C@H]3OCCC[C@H]32)o1	-0.93	-15.3
O=C(CN1CCc2cncnc2C1)NCCOc1ccccc1	0.955	21.9
Cc1nc2c(c(N3CC=CC3)n1)CCN(Cc1ccoc1)CC2	-8.35	-69.4
CC(NC(=O)Nc1cccnc1N1CCCC1)c1nncn1C (centres undefined)	-2.86	7.91
COc1cnc(C2(O)CCN(C(=O)c3ccncc3)CC2)c(OC)n1	-2.63	-1.51
